# The supplement of paper PMC12067093, “Discovery and optimisation of a covalent ligand for TRIM25 and its application to targeted protein ubiquitination” (Chemical Science, 2025)
# Of roughly 21,000 targets only a part is listed; those with the largest changes were picked by preference.
# Legend:
# [1] = biological target: SARS_P49591_431_VEFVHMLNATMCATTR (UniProt P49591); assay: probe-labelled cysteine peptide fold change vs DMSO (competition) (log2 fold change); higher = less target engagement (more negative = stronger competition); conditions: THP-1, incubation time: 4 h
# Chain of UniProt P49591 (P49591 whole entry, looked up): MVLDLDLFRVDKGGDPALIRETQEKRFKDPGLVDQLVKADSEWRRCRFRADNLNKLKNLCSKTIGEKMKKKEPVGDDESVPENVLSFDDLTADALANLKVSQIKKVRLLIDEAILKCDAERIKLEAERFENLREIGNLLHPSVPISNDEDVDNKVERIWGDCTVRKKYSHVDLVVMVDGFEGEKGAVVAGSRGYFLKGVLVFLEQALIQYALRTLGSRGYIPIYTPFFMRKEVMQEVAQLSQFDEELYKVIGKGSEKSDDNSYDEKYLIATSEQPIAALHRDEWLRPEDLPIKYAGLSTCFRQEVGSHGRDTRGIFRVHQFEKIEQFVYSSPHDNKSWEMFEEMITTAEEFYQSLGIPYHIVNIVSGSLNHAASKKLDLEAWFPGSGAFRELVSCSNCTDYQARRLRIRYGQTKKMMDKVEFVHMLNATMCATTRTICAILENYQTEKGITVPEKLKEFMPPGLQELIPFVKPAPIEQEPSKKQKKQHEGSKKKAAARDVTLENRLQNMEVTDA
# [2] = biological target: SLFN11_Q7Z7L1_842_VVQLSDACDMLGDHIVLDSVRR (UniProt Q7Z7L1); assay: as above; conditions: THP-1, incubation time: 4 h
# Chain of UniProt Q7Z7L1 (Q7Z7L1 whole entry, looked up): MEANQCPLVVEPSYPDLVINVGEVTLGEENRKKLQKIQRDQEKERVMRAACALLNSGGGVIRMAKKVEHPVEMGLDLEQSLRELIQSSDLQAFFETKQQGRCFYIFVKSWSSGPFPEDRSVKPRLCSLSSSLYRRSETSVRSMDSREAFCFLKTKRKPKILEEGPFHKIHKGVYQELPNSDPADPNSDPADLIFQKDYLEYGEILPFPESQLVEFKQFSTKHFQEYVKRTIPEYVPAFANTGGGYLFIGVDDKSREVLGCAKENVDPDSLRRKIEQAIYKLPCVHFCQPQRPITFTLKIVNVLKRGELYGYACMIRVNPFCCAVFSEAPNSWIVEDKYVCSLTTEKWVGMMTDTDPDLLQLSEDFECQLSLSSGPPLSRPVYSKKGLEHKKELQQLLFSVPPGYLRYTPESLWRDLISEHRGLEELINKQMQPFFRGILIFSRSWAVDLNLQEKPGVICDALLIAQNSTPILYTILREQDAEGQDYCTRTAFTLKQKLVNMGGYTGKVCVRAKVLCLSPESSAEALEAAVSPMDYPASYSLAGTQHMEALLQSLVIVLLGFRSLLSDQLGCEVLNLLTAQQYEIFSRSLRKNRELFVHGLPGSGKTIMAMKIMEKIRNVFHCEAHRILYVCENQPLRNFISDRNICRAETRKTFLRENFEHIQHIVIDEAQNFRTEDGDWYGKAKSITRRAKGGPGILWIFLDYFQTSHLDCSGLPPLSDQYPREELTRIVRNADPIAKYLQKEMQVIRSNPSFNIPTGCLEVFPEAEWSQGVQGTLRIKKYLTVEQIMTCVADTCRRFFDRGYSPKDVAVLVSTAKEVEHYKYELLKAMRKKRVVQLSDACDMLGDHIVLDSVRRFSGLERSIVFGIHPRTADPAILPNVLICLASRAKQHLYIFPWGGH
# 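Note: competitive chemoproteomic profiling in live THP-1 cells with an iodoacetamide desthiobiotin (IA-DTB) probe, comparing probe-labelled peptide intensities in compound-treated cells against DMSO-treated controls.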
smiles,measurement,setting,value
CC1Cc2ccccc2N1C(=O)C1CCCN(C(=O)CCl)C1 (mixture of isomers) [TRIM25 ligand 11 (diastereomer mixture)],probe-labelled cysteine peptide fold change,[1]; 10 µM,0.102
same,probe-labelled cysteine peptide fold change,[1]; 50 µM,0.113
same,probe-labelled cysteine peptide fold change,[2]; 10 µM,0.174
same,probe-labelled cysteine peptide fold change,[2]; 50 µM,0.0323
